TRHR ag: agonists of human TRH receptor | TRHR cells, calcium flux fluo-8, FDSS agonist mode | activation, % at 2 µM | actives 0.18% (n = 360,000) | AID 493084
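Agonist-mode FDSS calcium read (Ex 480/Em 530, 1 s cycles) in 1536-well TRHR cells with fluo-8 dye, after 10-cycle baseline and 23 nL compound addition; TRH at EC20 (10 nM final) added afterwards for the enhancer phase.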
D1 PAM: enhances dopamine response at the human D1 receptor; P21728; actives 0.036% (n = 360,000); potentiation, % at 10 µM; AID 504651; HEK293 TREx D1 cells, calcium flux, dopamine EC20 potentiation; in the data active means potentiation above about 30%
Target sequence (P21728 whole entry, looked up): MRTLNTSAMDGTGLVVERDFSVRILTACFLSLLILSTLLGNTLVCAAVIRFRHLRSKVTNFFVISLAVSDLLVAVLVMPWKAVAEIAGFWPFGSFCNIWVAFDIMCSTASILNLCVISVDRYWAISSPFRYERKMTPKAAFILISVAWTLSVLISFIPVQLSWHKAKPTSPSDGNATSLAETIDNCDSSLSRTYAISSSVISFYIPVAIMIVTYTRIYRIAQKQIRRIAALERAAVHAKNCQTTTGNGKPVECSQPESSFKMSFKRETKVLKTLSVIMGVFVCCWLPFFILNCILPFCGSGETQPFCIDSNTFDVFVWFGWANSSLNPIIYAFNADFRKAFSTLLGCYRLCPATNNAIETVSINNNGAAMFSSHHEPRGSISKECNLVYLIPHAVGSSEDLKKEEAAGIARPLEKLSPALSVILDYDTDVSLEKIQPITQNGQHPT
TRHR PAM: TRH receptor (human) allosteric enhancement; P34981; TRHR cells, fluo-8 calcium fluorescence, EC20 TRH enhancement; enhancement, % at 2 µM; actives 0.66% (n = 360,000); AID 493056; in the data active means enhancement above about 30%
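Enhancer read-out: after compound pinning and an initial kinetic agonist-mode read, an EC20 of TRH (10 nM final) was injected and fluo-8 calcium signal (Ex 480/Em 530) followed at 1 s/cycle for 100 cycles in TRHR-expressing cells.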
D1 antagonist: antagonists of human D1 dopamine receptor | P21728 | HEK293 TREx D1 cells, calcium flux, dopamine EC80; hits give low values | AID 504652 | actives 3.2% (n = 360,000) | activity change, negative = inhibition, % at 10 µM; in the data active means activity change below about -30%
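Tetracycline-induced HEK293 T-REx cells with force-coupled D1 receptor were loaded with a no-wash calcium dye. Compound was added after a 10 s baseline and read kinetically for 180 s; EC80 dopamine was then added and calcium flux followed another 180 s.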
D1 ag: human D1 receptor agonism; P21728; actives 1% (n = 360,000); activation, % at 2 µM; AID 504660; HEK293 T-REx D1 cells, calcium flux, agonist mode
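Tetracycline-induced HEK293 TREx D1 cells, force-coupled to calcium signalling, were dye-loaded with a no-wash calcium kit. Compound was pin-added after a 10 s baseline. Fluorescence was read kinetically at 1 cycle/s for 180 s, with calcium rises flagged as agonism.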
Hits are given with their value; – = inactive; · = no result shown; ! = not confirmed by another sample. Only some compounds are listed: those with a hit (about 4.7% of all), similar ones and a draw of the others. Unless noted, no stated cut-off is given here; in the data, active means activation above about 30%; inactive means the rest.

SMILES	TRHR ag	D1 PAM	TRHR PAM	D1 antagonist	D1 ag
N#CCC(=O)Nc1ccc(C(=O)NCCc2c[nH]c3ccccc23)cc1	–	–	–	–	–
CCOc1ccc(NC(=O)Cn2c(=O)oc3cc(S(=O)(=O)NC4CCCC4)ccc32)cc1	–	–	–	–	–
CN(CC(=O)Nc1cccc(F)c1)C(=O)c1cccc(S(=O)(=O)N2CCN(c3ccccc3)CC2)c1	–	–	–	–	–
COC(=O)c1[nH]c2cc(OC)ccc2c1NC(=O)CCN1CCCCC1	–	–	–	–	–
Cc1nnsc1SC(C)C(=O)O (stereo unspecified)	–	–	–	-49.7	–
O=C(CSc1nnc(Cc2cc(=O)[nH]c(=O)[nH]2)n1-c1ccccc1)N1CCCCC1	–	–	–	–	–
CCOc1cc(C(C(=O)NCC2CCCO2)N(C(=O)Cn2nnc3ccccc32)c2ccc(NC(C)=O)cc2)ccc1O (stereo unspecified)	–	–	–	–	–
Cc1ccc(NS(=O)(=O)c2ccc3nc(-c4ccccc4)[nH]c3c2)c(Cl)c1	–	–	–	–	–
Cc1cc(C)nc(SCC(=O)OCC(=O)Nc2nc3ccccc3s2)n1	–	–	–	–	31
CCc1c(C2(O)CCCCC2)[nH]c2ncccc12	–	–	–	·	–
Cc1ccc(CNC(=O)CN2Cc3ccccc3C2=O)cc1	–	–	–	-37	–
CCCC(C)C(=O)Nc1ncc(S(=O)(=O)c2ccc([N+](=O)[O-])cc2)s1 (stereo unspecified)	–	–	–	-68.4	58.9
Clc1cccc(/C=N/N2CCN(Cc3ccccc3)CC2)c1	–	–	–	-33	–
Cc1cc(OCCN2CCOCC2)ccc1[N+](=O)[O-]	–	–	–	–	–
Cn1c(=O)[nH]c(=O)c2c1nc1n2CCN1Cc1ccccc1	–	–	–	-60.9	–
O=C(c1cnn(-c2ccccc2)c1)c1ccc2ccccc2c1O	–	–	–	-31.9	–
CC(NC(=O)Nc1cccc(Cl)c1)C(c1cccs1)N1CCCC1 (stereo unspecified)	–	–	–	–	113
COc1ccc(CCCNC(=O)C2CCC(=O)N(Cc3ccc(Cl)cc3)C2)cc1 (stereo unspecified)	–	–	–	–	–
CCC(=O)c1ccc2ncccc2c1	–	–	–	-30	–
O=C(c1ccccc1)c1ccc(OCCOCCN2CCN(Cc3ccccc3)CC2)cc1	–	–	–	-33	–
c1ccc2c(c1)ncn2CCCOc1ccc2c(c1)CCC2	–	–	–	–	–
CCOC(=O)CCCCNCc1ccccc1	–	–	30.2	–	–
Cc1ccc([N+](=O)[O-])cc1NC(=O)Cc1ccc(F)cc1	–	–	–	–	–
Cc1cc(NC(=O)COC(=O)CCCOc2ccc(Cl)cc2C)no1	–	–	–	-30	–
CCOc1ccccc1C(=O)Nc1nnc(Cc2ccc(OC)c(OC)c2)s1	–	–	–	–	–
SMILES	TRHR ag	D1 PAM	TRHR PAM	D1 antagonist	D1 ag
Cc1ccc(NC2CCCN(C(=O)c3ccc(C)c(N4CCNC4=O)c3)C2)cc1C (stereo unspecified)	–	–	–	–	–
CCOC(=O)c1[nH]c(C)c(C(=O)OCC(=O)N(Cc2ccccc2)C(C)C)c1C	–	–	–	–	–
O=C(O)c1ccc(N=NNc2cccc([N+](=O)[O-])c2)cc1	–	–	–	–	–
CCOC(=O)c1cn[nH]c1NC(=S)Nc1ccc(OC)cc1	–	–	–	-39.4	–
Oc1c(Cl)cc(Cl)cc1CNn1cnnc1	–	–	–	–	–
O=C(Nc1ccccc1)Nc1ccc(Br)c(Cl)c1	–	–	–	-31	–
COCCN1C(=O)C(=O)/C(=C(/O)c2ccc(S(=O)(=O)N3CCOCC3)cc2)C1c1cccc(OC)c1 (stereo unspecified)	–	–	–	–	–
COc1ccc(CCN(C)C(=S)NC(=O)c2ccc(F)cc2Cl)cc1OC	–	–	–	-56.1	–
CCOc1ccc(-n2cc(-c3ccccc3)c3c(=O)[nH]cnc32)cc1	–	–	–	-67.6	–
O=S(=O)(c1c(F)cccc1F)N1CCN(S(=O)(=O)c2c(F)cccc2F)CC1	–	–	–	-30	–
COc1ccc(C(CC(=O)O)c2ccc3c(c2)OCO3)cc1 (stereo unspecified)	–	–	–	–	–
CC(=O)Nc1ccc(S(=O)(=O)Nc2ccc3c(c2)OCCO3)cc1Cl	–	–	–	-31.2	–
O=C1NC(=Nc2ccccc2Cl)S/C1=C\c1cc([N+](=O)[O-])ccc1O	–	–	–	–	76.2
O=C(COc1ccc2ccccc2c1Br)N1CCCCC1	–	–	–	-32	–
COC(=O)c1cc2n(n1)CCN(Cc1ccccc1Cl)C2=O	–	–	32.1	–	–
S=C(NCc1ccco1)N1CCN(c2ccccc2Cl)CC1	–	–	–	-33	–
Cc1csc(CNc2ncnc3ccc(-c4ccccc4Cl)cc23)c1	–	–	–	–	–
COc1ccccc1CNc1ncc(-c2ccc(F)cc2)n1C	–	–	–	-62.2	–
COc1cccc(-c2c(C(=O)N/N=C(\C)c3cccs3)nnn2-c2nonc2N)c1	–	–	–	–	216
CC(=O)Nc1nonc1NC(=O)CSC1=NCCS1	–	–	31	–	–
O=C(NCCc1csc(-c2cccnc2)n1)c1ccccc1	–	–	–	-47.3!	–
CCOC(=O)c1sc2nc(CSc3ccccc3)nc(NCCN(C)C)c2c1C	–	–	–	–	50
Cc1cccc(CSCc2ccc(C(=O)NCCc3ccccc3)o2)c1	–	–	–	-79	–
O=S(=O)(c1ccc2ccccc2c1)N1CCCCCC1	–	–	31	–	–
Cc1ccc(OCC(=O)NCCCNC(=O)c2ccc(C)nc2)cc1	–	–	–	–	–
SMILES	TRHR ag	D1 PAM	TRHR PAM	D1 antagonist	D1 ag
CN1C(=O)/C(=C/c2cccc(Cl)c2)Sc2ccc(C(=O)NCc3cccnc3)cc21	–	–	–	-40	–
CCOC(=O)CC(=O)Nc1nc2ccccc2s1	–	–	–	–	–
Nc1[nH]n2c(=O)c3c(nc2c1N=Nc1ccccc1)CCCC3	–	–	–	–	–
Cc1nn2c(C)c(C(=O)NC(C)(C)C)cnc2c1-c1ccc(F)cc1	–	–	–	–	–
Cc1cccc(C(C)C)c1NC(=O)C(C)OC(=O)Cn1cnc2c1c(=O)n(C)c(=O)n2C (stereo unspecified)	–	–	–	–	–
O=C(NCc1n[nH]c(=O)c2ccccc12)C1CC(=O)N(c2ccccc2)C1 (stereo unspecified)	–	–	–	–	–

Source: PubChem BioAssay (National Center for Advancing Translational Sciences (NCATS))
